Measured values taken from PubChem BioAssay AID488969 (Vanderbilt High Throughput Screening Facility, 2010).
Over roughly 110,000 compounds, “z-score” has its median near -0.1; the highest 2% begin near 2. This excerpt belongs to a sample that is enriched for the highest values. The source made the active and inactive calls.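 How the source made its calls: active means z-score in the third read window above 3 or below -3; inactive means the rest.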

What follows are compounds tested against Metabotropic glutamate receptor 8 (Rattus norvegicus) (UniProt P70579) (assay: rat mGluR8 modulators via GIRK flux, primary screen, cell-based, thallium flux, HTS (AID 488969)). Conditions: HEK293 rat mGluR8, GIRK (G protein-gated inwardly rectifying potassium channel) thallium flux, FluoZin2; at 10 µM; stronger effect = higher value; submaximal glutamate (EC20) added with thallium.
Chain of Metabotropic glutamate receptor 8 (Rattus norvegicus) (P70579 whole entry, looked up): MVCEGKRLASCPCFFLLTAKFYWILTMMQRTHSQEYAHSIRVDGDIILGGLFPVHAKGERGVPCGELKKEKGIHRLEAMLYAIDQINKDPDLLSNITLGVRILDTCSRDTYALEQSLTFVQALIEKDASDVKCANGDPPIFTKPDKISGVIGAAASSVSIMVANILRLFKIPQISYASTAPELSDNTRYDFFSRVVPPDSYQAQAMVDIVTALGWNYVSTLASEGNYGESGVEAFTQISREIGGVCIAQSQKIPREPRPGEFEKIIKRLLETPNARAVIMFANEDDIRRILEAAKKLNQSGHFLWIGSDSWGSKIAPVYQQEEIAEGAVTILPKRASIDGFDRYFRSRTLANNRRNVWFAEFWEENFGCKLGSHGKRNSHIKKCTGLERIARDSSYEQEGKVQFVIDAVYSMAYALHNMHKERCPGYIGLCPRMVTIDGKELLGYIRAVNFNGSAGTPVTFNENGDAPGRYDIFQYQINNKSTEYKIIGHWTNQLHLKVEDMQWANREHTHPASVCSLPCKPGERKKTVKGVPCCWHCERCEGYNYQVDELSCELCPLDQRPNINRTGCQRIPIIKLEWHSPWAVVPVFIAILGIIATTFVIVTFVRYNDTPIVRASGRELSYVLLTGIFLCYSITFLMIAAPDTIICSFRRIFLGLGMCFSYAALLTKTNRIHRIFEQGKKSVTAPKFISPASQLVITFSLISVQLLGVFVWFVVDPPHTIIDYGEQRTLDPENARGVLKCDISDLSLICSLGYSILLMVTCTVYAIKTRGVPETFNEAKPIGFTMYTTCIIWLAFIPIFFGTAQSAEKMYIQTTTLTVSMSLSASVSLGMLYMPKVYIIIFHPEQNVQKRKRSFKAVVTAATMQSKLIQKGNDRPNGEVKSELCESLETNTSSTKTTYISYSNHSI

| SMILES | z-score |
| --- | --- |
| c1ccc2c(c1)ncn2CCC1CCCCC1 | 0.093 |
| O=C(NNS(=O)(=O)c1ccccc1)c1ccncc1 | -0.151 |
| O=C(/C=C/c1ccccc1)N1CCC(c2ccccc2)C1 (stereo unspecified) | -0.0939 |
| CCN1/C(=C2\C(=O)N(C)C(=S)N2C)C=Cc2ccccc21 | -0.543 |
| Cc1cccc(C)c1OCC(=O)Nc1oc(-c2ccccc2)c(-c2ccccc2)c1C#N | -0.376 |
| O=C(O)C1[C@H]2C(=O)N(C3CCCC3)C[C@]23C=C[C@H]1O3 (stereo partly specified) | 0.231 |
| Cc1c(C(=O)OC(C)C)sc(NC(=O)C2CCCO2)c1C(=O)OC(C)C (stereo unspecified) | -0.0386 |
| CC1CCCCC1n1c(=S)[nH]c2ccccc2c1=O (stereo unspecified) | 16.2 (active) |
| Cc1c(Cl)cccc1NC(=S)NCc1cccn1C | 0.262 |
| Cc1ccc(S(=O)(=O)NCCCCC(NC(=O)OC(C)(C)C)C(=O)O)cc1 (stereo unspecified) (tested in a mixture with another compound) | -0.148 |
| CCCCNC(=S)N(C)/N=C/c1ccc(OCC(=O)Nc2c(C)cc(C)cc2C)c(OC)c1 | 0.00502 |
| Cn1nnnc1SCc1nnc(-c2ccc(Cl)cc2)o1 | 2.68 |
| O=C(CSc1ccc2nnc(-c3cccc(F)c3)n2n1)N1CCCc2ccccc21 | -0.911 |
| CCc1nnc(NC(=O)CCc2ccc(C)o2)s1 | 0.332 |
| Cc1ccc(S(=O)(=O)Nc2cc(C(F)(F)F)ccc2N2CCOCC2)cc1 | 0.266 |
| CCCCn1c(-c2ccoc2C)n[nH]c1=S | 0.216 |
| Nc1nc(C2CCCCC2)cs1 | 0.293 |
| CN(C)CCCN1C(=O)c2oc3ccccc3c(=O)c2C1c1cccs1 (stereo unspecified) | 2.78 |
| COc1cc(NC(=O)c2ccc(COc3ccccc3Br)o2)cc(OC)c1OC | -0.932 |
| CC(C)Oc1cccc(C(=O)NC(=S)N2CCN(c3ccc(C(F)(F)F)cc3[N+](=O)[O-])CC2)c1 | 6.72 (active) |
| COc1ccc(NC(=O)COC(=O)C2CCCCC2)c([N+](=O)[O-])c1 | 0.159 |
| COc1ccc(-c2cc(CNC(=O)CCl)on2)cc1 | -0.113 |
| CNC(=O)c1ccc(-n2nc(C)cc2-c2ccccc2)cc1 | -0.167 |

| SMILES | z-score |
| --- | --- |
| COc1cc(C)c(NC(=S)Nc2cccc(Cl)c2)cc1OC | 0.0992 |
| COc1ccc(Nc2nc(N3CCCCC3)nc3ccccc23)c(OC)c1 | 2.6 |
| CCOc1ccc(C(=O)CN2CCN(S(=O)(=O)c3ccc(Br)cc3)CC2)cc1 | 4.08 (active) |
| Cc1cccc(CSc2ncc(CO)n2C)c1 | 0.12 |
| CN(C)S(=O)(=O)c1ccc(NC(=O)/C=C/c2ccccc2Cl)cc1 | -0.0315 |
| CCSc1nnc(NC(=O)CC)s1 | 5.27 (active) |
| CNc1nc(CCN2C(=O)c3ccccc3C2=O)cs1 | -0.0681 |
| Cc1ccnc(NC(=S)NC(=O)c2cccs2)c1 | 7.29 (active) |
| S=c1[nH]c2cc(Cl)ccc2s1 | 14.9 (active) |
| COc1ccc(-c2cc(C(=O)OCC(=O)N3CCCC3)c3ccccc3n2)cc1 | -0.231 |
| COc1ccc(C)c(S(=O)(=O)Nc2ccc(OCC(=O)O)cc2)c1 | 0.2 |
| CC(C)n1c(N2CCN(CC(=O)NCc3cccs3)CC2)nc2ccccc21 | -0.0505 |
| Cn1c(=O)c2c(nc(CN3CCc4ccccc4C3)n2CC(=O)c2ccccc2)n(C)c1=O | -0.969 |
| CCOc1ccccc1Oc1c(C)oc2c(CN3CCN(CCO)CC3)c(O)ccc2c1=O | -0.395 |
| CCn1c(SCC(=O)O)nc2sc3c(c2c1=O)CCC3 | -1.62 |
| Cn1c(CN2CCN(C(=O)c3ccccc3)CC2)nc2cc([N+](=O)[O-])ccc21 | 0.0497 |
| N#CCCN(Cc1ccccc1)C(=S)Nc1ccccc1 | -0.262 |
| CCc1nnc(NS(=O)(=O)c2ccc(N=Cc3c(C)[nH]n(-c4ccc(Cl)cc4)c3=O)cc2)s1 | -0.276 |
| COC(=O)C1=C(C)NC2=C(C(=O)CC(C)(C)C2)C1c1ccsc1 (stereo unspecified) | 0.803 |
| CCN(CC)S(=O)(=O)c1cccc(C(=O)NC(C(=O)NC2=NCCS2)C(C)C)c1 (stereo unspecified) | 0.126 |
| O=C(NCCc1c[nH]c2ccccc12)c1cc2sccc2n1Cc1ccccc1 | -0.216 |
| CC(C)Cn1c(-c2ccc(Br)o2)n[nH]c1=S | 1.12 |
| CCOC(=O)c1cccc(NS(=O)(=O)c2c(C)[nH]c(=O)[nH]c2=O)c1 | -0.0134 |

| SMILES | z-score |
| --- | --- |
| CCOc1ccccc1N1CCN(Cc2cccc(OC)c2O)CC1 | -0.0607 |
| CCNC(=O)COC(=O)C1C(C(=O)OCC)=C(C)NC(C)=C1C(=O)OCC | -0.145 |
| CS(=O)(=O)N1CCN(C/C=C/c2ccccc2)CC1 | -0.0638 |
| Cc1sc2nc(C)n(/N=C/c3ccc(O)cc3)c(=O)c2c1C | -0.305 |
| COc1cc(OC)c(NC(=O)c2cccc(F)c2)cc1Cl | -0.155 |
| O=C(Nc1ccc(Br)cc1)C1CCC(=O)N1Cc1ccccc1Cl (stereo unspecified) | 4.3 (active) |
| CCn1c(=O)c(C(=O)NCCc2ccccc2)c(O)c2ccccc21 | 0.613 |
| CC(=O)c1cccc(NC(=S)NC(=O)c2cccc(C)c2)c1 | 7.49 (active) |
| CS(=O)(=O)N(CC(=O)NCc1ccco1)c1cc(C(F)(F)F)ccc1Cl | 0.181 |
| CCCN(Cc1ccc(N(CC)CC)cc1)CC1CC1 | 2.1 |
| CCn1ncc(/C=C/C(=O)Nc2c(C)nn(CC)c2C)c1C | -0.306 |
| Cc1cccnc1NC(=O)Nc1cccs1 | -0.232 |
| COc1ccc(Br)cc1CNC(=O)C1CCN(S(=O)(=O)N2CCCCC2)CC1 | -0.52 |
| O=C(CN1CCCCCCC1)N/N=C/c1ccc(F)cc1F | -0.63 |
| CCN(C(=O)CSc1cc(-c2ccccc2)c2ccc(OC)cc2n1)C1CCS(=O)(=O)C1 (stereo unspecified) | -0.108 |
| CCN(CC)CCCNc1oc(-c2ccc(OC)c(OC)c2)nc1C#N | -0.222 |
| NC(=S)N/N=C/c1ccc(-c2ccc(Cl)c(Cl)c2)o1 | 0.653 |
| O=c1c2[nH]c3ccccc3c2ncn1C1CCCCC1 | 0.256 |
| Cc1nc(NC(=O)C2CC2)sc1C(=O)N(C)C | -0.405 |
| CCCc1cc(=O)n2[nH]c(-c3ccc(Br)cc3)cc2n1 | 3.04 (active) |
| Cc1ccc(C(=O)NC(=S)Nn2cnnc2)cc1 | -0.262 |
| Cc1ccc(NC(=O)CN2C(=O)N/C(=C/c3ccc(C)s3)C2=O)cc1 | 0.22 |
| CC1=CC(C)(C)Nc2ccc(OC(=O)C(Cc3ccccc3)N3C(=O)c4ccccc4C3=O)cc21 (stereo unspecified) | 1.05 |

| SMILES | z-score |
| --- | --- |
| CC(C)Oc1cccc(C(=O)NC(=S)Nc2ccccc2)c1 | 3.26 (active) |
| CN(Cc1nc(-c2ccncc2)no1)S(=O)(=O)c1ccccc1 | 0.00952 |
| O=C(C1CCCN(Cc2cccs2)C1)N1CCCCCC1 (stereo unspecified) | 3.36 (active) |
| CCCCc1ccc(Nc2ncnc3nc[nH]c23)cc1 | 2.82 |
| COc1ccccc1C(c1nnnn1CCc1ccccc1)N1CCCCCC1 (stereo unspecified) | 2.68 |
| CCOC(=O)CN1C(=O)C(C)(C)Oc2ccc(C(=O)NC(C)(C)CC)cc21 | 0.0354 |
| O=C(C(=O)N1CCCc2ccccc21)c1c[nH]c2ccccc12 | 0.104 |
| COC(=O)c1c(NC(=S)Nc2ccccc2Cl)sc(C)c1C | 0.827 |
| CCOc1ccc(NC(=O)CNC(=O)c2ccc(OC)c(OC)c2)cc1 | -0.166 |
| Cc1ccc(S(=O)(=O)NC(C)C(c2cccs2)N2CCN(c3ccccc3)CC2)cc1 (stereo unspecified) | -0.115 |
| Cc1cc(C(=O)CSc2nnc(-c3ccccc3)n2C)c(C)n1C | -0.546 |
| O=C(NCCc1ccc(Cl)cc1)C1CCCN(S(=O)(=O)c2cnc[nH]2)C1 (stereo unspecified) | 0.0211 |
| O=C(CCC(=O)OCc1ccc(Br)cc1)Nc1ccccc1 | -0.0471 |
| CCc1ccc(NC(=O)c2cnc3n(c2=O)CCS3)cc1 | 2.53 |
| CCCC1S/C(=N/N=C/c2ccc(C)cc2)N(Cc2ccc(OC)cc2)C1=O (stereo unspecified) | 0.151 |
| CN1CCN(C(=O)c2ccccc2N(Cc2ccccc2)S(=O)(=O)c2ccccc2)CC1 | -0.185 |
| NC(=O)c1ccsc1NC(=O)CSc1nc2ccccc2c(=O)n1CCCO | -0.109 |
| CCC(C)NC(=O)CSc1nc2ccccc2c(=O)n1Cc1ccc(OC)cc1 (stereo unspecified) | 3.19 (active) |
| Cc1cc(C)nc(/N=C(\N)Nc2ccc([N+](=O)[O-])cc2)n1 | -0.477 |
| COC(=O)C1C2C=CC3(CN(Cc4ccco4)C(=O)C13)O2 (stereo unspecified) | 0.49 |
| O=C(Nc1ncc2c(n1)-c1ccccc1CC2)c1ccccc1 | -0.277 |
| COC(=O)c1cn(-c2ccc(Cl)cc2)c(=O)c2ccccc12 | -0.29 |
| Cc1cccc(OCC(=O)NC(=S)N2CCCc3ccccc32)c1 | 7.99 (active) |

| SMILES | z-score |
| --- | --- |
| Cc1ccc(N=C(NO)c2nonc2N)cc1 | -1.5 |
| COC(=O)C(Cc1ccc(O)cc1)NC(=O)CCC(=O)Nc1ccc(S(N)(=O)=O)cc1 (stereo unspecified) | -0.14 |
| COc1ccc(-c2noc(-c3ccccc3C(=O)Nc3cccnc3)n2)cc1OC | 0.205 |
| Cc1ccc2nc(NC(=O)c3ccc(NS(=O)(=O)c4cccs4)cc3)sc2c1 | 0.062 |
| Cc1c(NC(=O)C(C)OC(=O)c2sc3ccccc3c2Cl)c(=O)n(-c2ccccc2)n1C (stereo unspecified) | -0.273 |
| CCn1c(-c2cc(-c3ccccc3OC)nc3ccccc23)n[nH]c1=S | 0.152 |
| Cc1nn(Cc2ccccc2)c(C)c1NC(=O)CCC(=O)O | -0.119 |
| C=CCN1C(=O)/C(=C2/Sc3ccccc3N2C)SC1=Nc1ccccc1C | -0.792 |
| O=C(NN=C1CCCCCCC1)C(=O)NC1CCCCC1 | 0.327 |
| COc1cccc(CNn2cnnc2)c1OCc1ccc(F)cc1 | -0.661 |
| Nc1nnc(-c2ccccc2)s1 | -0.337 |
| CCCC(=O)NC(=S)Nc1cccc(NC(=O)c2ccc(Cl)cc2Cl)c1 | -0.0719 |
| Brc1ccc(CN2C3=NCCCN3c3ccccc32)cc1 | 0.755 |
| Cc1cc(NC(=O)CSc2nc(C3CC3)nc3sc4c(c23)CCC(C)C4)no1 (stereo unspecified) | 0.482 |
| Nc1[nH]c(=S)[nH]c(=O)c1-c1ccccc1 | 2.2 |
| COC(=O)c1cc(OC)c(OC)cc1NC(=O)c1ccc(C)o1 | -0.653 |
| COc1ccc2cc(C(c3nnnn3C3CCCCC3)N3CCCCCC3)c3nnnn3c2c1 (stereo unspecified) | -0.929 |
| Cc1ccc(OCC(=O)N2CCc3ccccc32)cc1 | -0.113 |
| CCSc1nnc(NC(=O)NC(CC)(C(F)(F)F)C(F)(F)F)s1 | 3.86 (active) |
